{"source": "PubChem BioAssay (Tox21)", "note": "Several values for one entry are separate records, joined by “and”; a condition that tells them apart may be missing. Equal values may be shown once. Records with an inconclusive call do not appear. A call without a number means that no potency is given here. A structure can be active in one record and inactive in another. Activity calls are given as the source filed them. Calls follow the shape of the dose curve; as a rule, active = well fitted cell-killing curve with a large enough effect in the repeat runs; inconclusive = weak or mixed curves, or effect the other way; inactive = no such curve, though single readings can be large or run the other way. Potency is read from the fitted curve at half-maximal effect."}
{"experiment": "qHTS assay for identifying genotoxic compounds that show differential cytotoxicity against isogenic chicken DT40 cell lines with known DNA damage response pathways - Rev3 mutant cell line (AID 743014); also: nearly all actives have a fitted effect of over 55% in size", "details": "chicken DT40 Rev3-/- viability, CellTiter-Glo, 40 h; series mostly up to 68.4 µM; activity, negative = cytotoxicity: at the top concentration", "excerpt": "National Center for Advancing Translational Sciences [NCATS]\nNIH Chemical Genomics Center [NCGC]\nU.S. Environmental Protection Agency [EPA]\nNational Institutes of Environmental Health Sciences [NIEHS]\nNational Toxicology Program [NTP]\nU.S. Food and Drug Administration [FDA]\nDNA repair pathways play a critical role in cellular homeostasis by repairing DNA damage induced by endogenous processes and xenobiotics. Isogenic chicken DT40 cell lines deficient in different DNA repair pathways can be used to identify genotoxic compounds and aid in characterizing the nature of the DNA damage induced. Two DNA repair-deficient cell lines with disrupted genes, Rad54/Ku70 or Rev3, were used to screen the Tox21 10K compound library. Possible genotoxicity was based on the presence of a significant increase in cytotoxicity in one or more of the DNA repair-deficient cell lines compared to that observed in the parental DNA repair-proficient cell line. CellTiter Glo viability assay (Promega, Madison, WI) was used to measure cell viability in these cells after compound treatment. This assay includes the data from the Rev3 mutant cell line.\nTox21 Assay Protocol Summary:\n300 DT40 mutant cells in 5 uL/well were dispensed into white, solid-bottom 1536-well plates using a Multidrop Combi (ThermoFisher Scientific, Waltham, MA) dispenser. After the assay plates were incubated at 37 C/5% CO2 for approximately 0.5 hour, 23 nL of compounds dissolved in DMSO, positive controls or DMSO only was transferred into the assay plate by a pintool work station (Kalypsys, San Diego, CA). The assay plates were incubated at 37 C/5% CO2 for 40 hours. After 5 uL per well of CellTiter-Glo reagent was added into each well of the assay plates, the plates were incubated for 30 min at room temperature and the luminescence intensity of the plates was measured using a ViewLux (PerkinElmer, Shelton, CT) plate reader."}
{"smiles": "C[C@]12CC[C@@H]3c4ccc(O)cc4CC[C@H]3[C@@H]1CC[C@H]2O", "Potency": "24.8 µM (active) and 48.6 µM (active)"}
{"smiles": "O=S1(=O)CCCO1", "Potency": "inactive"}
{"smiles": "CCC/C=C/C=O", "Potency": "inactive"}
{"smiles": "CC(C)(Oc1ccc(Cl)cc1)C(=O)O", "Potency": "inactive"}
{"smiles": "c1ccc2c(c1)ccc1ncccc12", "activity, negative = cytotoxicity": "-0.67% (inactive)"}
{"smiles": "C[C@]12C=CC(=O)C=C1CC[C@H]1[C@@H]3C[C@@H](O)[C@](O)(C(=O)CO)[C@@]3(C)C[C@H](O)[C@@]12F", "Potency": "8.63 µM (active)"}
{"smiles": "C=C[C@H]1CN2CC[C@H]1C[C@@H]2[C@@H](O)c1ccnc2ccc(OC)cc12", "Potency": "47.8 µM (active)"}
{"smiles": "C1COCCN1", "activity, negative = cytotoxicity": "5.68% [at 95 µM] (inactive)"}
{"smiles": "Cc1ccc(/C(=C\\CN2CCCC2)c2ccccn2)cc1", "Potency": "inactive and 57.3 µM (active)"}
{"smiles": "CC1=CC(C)(C)Nc2ccccc21", "activity, negative = cytotoxicity": "0.537% (inactive)"}
{"smiles": "CCCCCC=O", "Potency": "inactive"}
{"smiles": "C1CN(SSN2CCOCC2)CCO1", "Potency": "42.8 µM (active) and 27.3 µM (active)"}
{"smiles": "CC(C)=CCO", "Potency": "inactive"}
{"smiles": "Cc1ccc2c(c1)C(=O)OC2=O", "Potency": "inactive"}
{"smiles": "FC(F)(F)C(Cl)Br", "note": "(stereo not given)", "activity, negative = cytotoxicity": "6.85% (inactive)"}
{"smiles": "Cc1cccc(Nc2ccccc2C(=O)O)c1C", "Potency": "inactive"}
{"smiles": "Cc1ccc(C(C)(C)C)cc1", "Potency": "inactive"}
{"smiles": "C=CCOC(=O)C(=C)C", "Potency": "inactive"}
{"smiles": "ClC/C=C/CCl", "Potency": "inactive"}
{"smiles": "COC(=O)c1ccc(C)cc1", "Potency": "inactive"}
{"smiles": "CC[C@]12CCCN3CCc4c(n(c5ccccc45)[C@@](O)(C(=O)OC)C1)[C@@H]32", "Potency": "inactive"}
{"smiles": "C=CCCCCCCCCCC", "Potency": "inactive"}
{"smiles": "Cc1ccc(S(=O)(=O)O)cc1C", "Potency": "inactive"}
{"smiles": "CN(C)/N=N/c1nc[nH]c1C(N)=O", "Potency": "inactive"}
{"smiles": "COc1ccc2nc(N)sc2c1", "activity, negative = cytotoxicity": "-4.67% (inactive)"}
{"smiles": "CC1(C)O[C@@H]2C[C@H]3[C@@H]4C[C@H](F)C5=CC(=O)C=C[C@]5(C)[C@@]4(F)[C@@H](O)C[C@]3(C)[C@]2(C(=O)CO)O1", "Potency": "inactive"}
{"smiles": "O=[Se](O)O", "Potency": "545 nM (active) and 4.16 µM (active)"}
{"smiles": "COc1ccc(C(=O)c2ccccc2O)c(O)c1", "activity, negative = cytotoxicity": "-10.5% [at 31.4 µM] (inactive)"}
{"smiles": "COc1ccc(-c2coc3cc(O)cc(O)c3c2=O)cc1", "Potency": "27.3 µM (active)"}
{"smiles": "CC(=O)[C@H]1CC[C@H]2[C@@H]3CC=C4C[C@@H](O)CC[C@]4(C)[C@H]3CC[C@]12C", "Potency": "0.485 µM (active)"}
{"smiles": "CC1(C)C(C=C(Cl)Cl)C1C(=O)OCc1cccc(Oc2ccccc2)c1", "note": "(stereo not given)", "Potency": "inactive"}
{"smiles": "CC(=O)O[C@]1(C(C)=O)CC[C@H]2[C@@H]3C=C(C)C4=CC(=O)CC[C@]4(C)[C@H]3CC[C@@]21C", "Potency": "12.7 µM (active) and 17.2 µM (active)"}
{"smiles": "Brc1nc2ccccc2s1", "Potency": "inactive"}
{"smiles": "C=C[C@@]1(C)CC(=O)[C@]2(O)[C@@]3(C)[C@@H](O)CCC(C)(C)[C@@H]3[C@H](O)[C@H](OC(C)=O)[C@@]2(C)O1", "Potency": "inactive and 48.6 µM (active)"}
{"smiles": "CC/C=C\\C/C=C\\C/C=C\\CCCCCCCC(=O)O", "Potency": "inactive and 48.6 µM (active)"}
{"smiles": "CCCCCCCCCCC(CO)CCCCCCCC", "note": "(stereo not given)", "Potency": "inactive"}
{"smiles": "CC(C)[N+](C)(CCOC(=O)C1c2ccccc2Oc2ccccc21)C(C)C", "activity, negative = cytotoxicity": "7.4% (inactive)"}
{"smiles": "Cc1ccc(C)c(O)c1", "activity, negative = cytotoxicity": "13.8% (inactive)"}
{"smiles": "O=C1OC2(c3ccccc31)c1cc(I)c(O)c(I)c1Oc1c2cc(I)c(O)c1I", "Potency": "27.6 µM (active) and 11.7 µM (active)"}
{"smiles": "Cc1ccc([N+](=O)[O-])c(C)c1", "Potency": "inactive"}
